{"source": "PubChem BioAssay AID504697", "about": "(The Scripps Research Institute Molecular Screening Center, 2011)", "note": "Values without a mark were called inactive. Activity calls are given as the source filed them.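 How the source made its calls: active means EC50 at or below 10 µM; inactive means EC50 above 10 µM.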", "data": [{"assay": "compound autofluorescence in calcium buffer – biochemical, fluorescence, no RTF in test wells, artefact control for cardiac thin filament activator project, dose response (AID 504697);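 further: emission near 535 nm under roughly 485 nm excitation as for IANBD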", "conditions": "compound-only fluorescence in RTF assay buffer with Ca2+ (no RTF in test wells), artifact counterscreen", "values": [{"smiles": "O=C(O)CCC(=O)Nc1cc(C(F)(F)F)cc(C(F)(F)F)c1", "EC50": "> 71.4 µM"}, {"smiles": "COc1ncnc2c1N=C1CC(C)(C)CC(N)=C1S2", "EC50": "23.5 µM"}, {"smiles": "CC(=O)Oc1ccc(NC(=O)Cc2ccccc2)c(C(=O)O)c1", "EC50": "> 71.5 µM"}, {"smiles": "CC(Oc1ccc(F)cc1)C(=O)Nc1sc2c(c1C(=O)NCc1cccnc1)CCCC2", "note": "(configuration not stated)", "EC50": "> 71.5 µM"}, {"smiles": "COc1ccc(/C=N/NC(=O)c2cc(OC)c(OC)c(OC)c2)cc1CN1CCc2cc(OC)c(OC)cc2C1C", "note": "(configuration not stated)", "EC50": "> 71.5 µM"}, {"smiles": "CC(C)Sc1nc2ccc(Br)cc2[nH]1", "EC50": "> 71.4 µM"}, {"smiles": "N=c1n(Cc2ccccc2)c2ccccc2n1CC(O)c1ccco1", "note": "(configuration not stated)", "EC50": "> 71.5 µM"}, {"smiles": "COc1ccc(N=C2NC(=O)S/C2=C\\c2ccc(N(C)C)cc2)cc1", "EC50": "5.67 µM (active)"}, {"smiles": "Cc1cccc(/C=N/n2c(-c3ccncc3)n[nH]c2=S)c1", "EC50": "> 71.5 µM"}, {"smiles": "O=C(NC1CCCCC1)c1cc2nc3c(c(C(F)(F)F)n2n1)CCCC3", "EC50": "> 71.5 µM"}, {"smiles": "O=C(Nc1ccc(C(=O)N2CCOCC2)cc1)Nc1cccc(Cl)c1", "EC50": "> 71.5 µM"}, {"smiles": "CN(N=Nc1ccc([N+](=O)[O-])cc1)c1ccccc1", "EC50": "8.06 µM (active)"}, {"smiles": "COc1ccc2nc(-c3ccccn3)[nH]c2c1", "EC50": "> 71.5 µM"}, {"smiles": "O=C(CNCc1cccs1)Nc1ccc(S(=O)(=O)N2CCCCC2)cc1", "EC50": "> 71.5 µM"}, {"smiles": "Oc1ccc2ccc3cccc[n+]3c2c1", "EC50": "2.46 µM (active)"}, {"smiles": "COc1cc(CCCN2C(=S)NC[C@@H]2CC2CCCCC2)cc(OC)c1OC", "EC50": "> 71.5 µM"}, {"smiles": "CCC(/C=C1\\Oc2ccc(OC)cc2N1C)=C\\c1sc2ccccc2[n+]1CCCS(=O)(=O)[O-]", "EC50": "2.92 µM (active)"}, {"smiles": "CC1(C)CC(=O)C(C=Nc2cc(C(=O)c3ccccc3)ccc2N)=C(O)C1", "EC50": "> 71.5 µM"}, {"smiles": "COc1ccc(C(=O)Nc2cc(C(C)=O)c(/C=C/N(C)C)oc2=O)cc1", "EC50": "29.5 µM"}, {"smiles": "N#C/C(=C\\c1ccc(-c2ccc(F)cc2)o1)C(=O)Nc1nc(-c2cccs2)cs1", "EC50": "> 71.5 µM"}, {"smiles": "COc1ccc2nc(C)c3cc(C)oc3c2c1", "EC50": "> 71.4 µM"}, {"smiles": "COc1ccccc1N1CCN(c2ccc([N+](=O)[O-])cc2Cl)CC1", "EC50": "> 71.5 µM"}, {"smiles": "CCN(CC)c1ccc(/C=c2\\sc3nc4ccccc4n3c2=O)c(O)c1", "EC50": "14.4 µM"}, {"smiles": "C=COc1ccc(N2C(=O)c3ccccc3OC2C)cc1", "note": "(configuration not stated)", "EC50": "> 71.4 µM"}, {"smiles": "O=C(N/N=C/c1sc2ccccc2c1O)c1ccccc1", "EC50": "17.9 µM"}, {"smiles": "O=C(/C=C/c1cn(CC(O)CN2CCCCC2)c2ccccc12)c1cccs1", "note": "(configuration not stated)", "EC50": "34.6 µM"}, {"smiles": "Cc1cc(/C=C2/C(=O)N(C)C(=S)N2C)ccc1N1CCCC1", "EC50": "28.8 µM"}, {"smiles": "COc1ccc(CCNC(=O)COC(=O)c2cc(=O)[nH]c3ccccc23)cc1", "EC50": "> 71.5 µM"}, {"smiles": "Cc1cc(NC(=O)COC(=O)C(Cc2ccccc2)NC(=O)c2ccco2)no1", "note": "(configuration not stated)", "EC50": "> 71.5 µM"}, {"smiles": "O=C(CSC1=NS(=O)(=O)c2ccccc2N1)N1CCCCC1", "EC50": "> 71.5 µM"}, {"smiles": "Cc1c(O)c2c3c(cccc3c1O)C(=O)N(c1ccccc1)C2=O", "EC50": "13.9 µM"}, {"smiles": "O=C(Nc1ccccc1-c1ccccc1)c1ccc(Cl)c([N+](=O)[O-])c1", "EC50": "> 71.5 µM"}, {"smiles": "S=c1[nH]nc(-c2ccc(Cl)cc2)n1-c1ccc2c(c1)OCCO2", "EC50": "> 71.5 µM"}, {"smiles": "COc1ccccc1NS(=O)(=O)c1cc(NC(=O)c2cc3ccccc3oc2=O)ccc1C", "EC50": "> 71.5 µM"}, {"smiles": "O=C(NC1CCCCC1)c1cccc2c1C(=O)c1ccc(N3CCCC3)cc1S2(=O)=O", "EC50": "> 23.8 µM"}, {"smiles": "O=[n+]1c2c(n([O-])c3cc(F)c(N4CCCC4)cc31)CCC2", "EC50": "9.61 µM (active)"}, {"smiles": "CCC[C@@H](CN1CCC[C@H]1CN1C(N)=NC[C@@H]1Cc1ccccc1)N1C[C@@H](Cc2ccccc2)N(CCCC2CCCC2)C1=N", "EC50": "> 71.4 µM"}]}]}
